From PubChem BioAssay (Tox21) come the findings set out here.

Structures are written as SMILES. Several values for one entry are separate records, joined by “and”; a condition that tells them apart may be missing. Identical values can stand only once. Records with an inconclusive call do not appear. Where a structure was tested more than once in an assay, its records may differ in their call. Activity calls are given as the source filed them. Unless noted, calls follow the shape of the dose curve; as a rule, active = well fitted curve in the direction sought with a large enough effect in the repeat runs; inconclusive = weak or mixed curves; inactive = no such curve, though single readings can be large; an effect the other way counts as inactive or inconclusive.

The target in assay [1] is Thyrotropin receptor (Homo sapiens) (UniProt P16473). As to the kind of experiment: qHTS assay to identify small molecule antagonists of the thyroid stimulating hormone receptor (TSHR) signaling pathway (AID 1259385; calls by dose curve; also: nearly all actives have a fitted effect of over 20% in size; also: potency is read from the fitted curve at half-maximal effect). The gist of the method:
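TSHR-HEK293 cells (800/well) plated 18 h, then compounds with Ro20-1724 and TSH at 1.5 ng/mL final, 30 min at room temperature. cAMP quantified by HTRF (cAMP-d2/anti-cAMP-cryptate, 1 h); 15 concentrations in triplicate.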
In general terms: In qHTS, concentration-response curves come from the screen itself.

The nature of assay [2]: qHTS assay to identify small molecule agonists of the estrogen receptor alpha (ER-alpha) signaling pathway in the presence of an antagonist - cell viability counter screen (AID 1259386).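 Also: cells exposed to compounds for 22 h at 37 °C before the viability read; nearly all actives have a fitted effect of over 30% in size.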 Also: potency is read from the fitted curve at half-maximal effect. The gist of the method:
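Cytotoxicity was measured in parallel with the ERE-luciferase agonist screen, in the same wells. The cells were VM7Luc4E2, which endogenously express ER-alpha, and treatment was with compounds plus 10.0nM ICI-182,780 for 22hr.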

Assay [3] concerns the target Progesterone receptor (Homo sapiens) (UniProt P06401). Kind of assay: qHTS assay to identify small molecule agonists of the progesterone receptor (PR) signaling pathway (AID 1346784; calls by dose curve; also: nearly all actives have a fitted effect of over 30% in size). The gist of the method:
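PR-UAS-bla HEK 293T cells carrying a UAS-driven beta-lactamase reporter were seeded in medium with 2% charcoal-stripped FBS, preincubated 6 hr at 37C, then exposed to compounds in DMSO for 16 hr; agonism was read by LiveBLAzer B/G FRET fluorescence.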

The target is the same in assay [4]. As to the kind of experiment: qHTS assay to identify small molecule antagonists of the progesterone receptor (PR) signaling pathway (AID 1346795; active = well fitted inhibition curve with a large enough effect in the signal ratio in the repeat runs, not every such curve was filed as active; the % refers to the signal ratio; also: potency is read from the fitted curve at half-maximal effect). In outline:
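PR-UAS-bla HEK293T cells carrying a UAS-driven beta-lactamase reporter were plated in medium with 2% charcoal-stripped FBS and rested 6 hr at 37C. Compounds were added with 1 nM R5020 (final) for 16 hr, then FRET substrate loaded 2 hr at room temperature.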

A short description of assay [5]: qHTS assay to identify small molecule antagonists of the progesterone receptor (PR) signaling pathway - cell viability counter screen (AID 1346798). Also: nearly all actives have a fitted effect of over 50% in size. Also: potency is read from the fitted curve at half-maximal effect. In outline: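 PR-UAS-bla HEK293T cells in medium with 2% charcoal-stripped FBS were treated with compounds plus R5020 for 16 hr at 37C. Cell viability was then read by CellTiter-Glo luminescence after 30 min at room temperature in the same wells.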

Assay [6] in a line: qHTS assay to identify small molecule antagonists of the TGF-beta/Smad signaling pathway - cell viability counter screen (AID 1346824). Also: nearly all actives have a fitted effect of over 50% in size. In outline: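 SBE-bla HEK 293T cells, incubated overnight, then compound plus 0.25 ng/mL TGF-beta1 (stock added) for 5 hr at 37 C. Viability was read in the same wells by CellTiter-Glo luminescence after 30 min at room temperature.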
Assay [7] in a line: qHTS assay to identify small molecule agonists of the TGF-beta/Smad signaling pathway (AID 1346859; active = well fitted activation curve with a large enough effect in the signal ratio in the repeat runs, not every such curve was filed as active; the % refers to the signal ratio; also: series mostly up to about 77 µM). The gist of the method: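 HEK 293T cells stably carrying a beta-lactamase reporter driven by the Smad binding element were seeded overnight, exposed to DMSO-dissolved compounds for 5 hr at 37 C, 5% CO2, then loaded with FRET substrate for 2 hr at room temperature.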
A short description of assay [8]: Human pregnane X receptor (PXR) small molecule agonists, qHTS cell viability counter screen (AID 1346977). Also: nearly all actives have a fitted effect of over 50% in size. Also: potency is read from the fitted curve at half-maximal effect. In outline:
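PXR-Luc HepG2 cells in medium with 5% charcoal-stripped FBS were pre-incubated 5hr, then exposed to compounds for 24hr at 37C. Viability was read in the same wells by CellTiter-Fluor fluorescence, reagent added after 23hr with a 1hr incubation.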

A short description of assay [9]: Caspase-3/7 induction in HepG2 cells by small molecules, qHTS assay (AID 1346978). Also: nearly all actives have a fitted effect of over 15% in size. Also: potency is read from the fitted curve at half-maximal effect. The gist of the method:
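Wild-type HepG2 cells, 2,000/well, settled 5 hr at 37 C and 5% CO2, then compound-treated for 17 hr; caspase-3/7 activity read by luminescent Caspase-Glo 3/7 after 30 min at room temperature.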

The nature of assay [10]: Caspase-3/7 induction in CHO-K1 cells by small molecules, qHTS cell viability counter screen (AID 1346979). Also: nearly all actives have a fitted effect of over 35% in size. Also: potency is read from the fitted curve at half-maximal effect. The gist of the method:
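Wild-type CHO-K1 cells were seeded at 1,500 per well, rested 5hr at 37 C, then exposed to compounds in DMSO. After 16hr, CellTiter-Fluor reagent was added and fluorescence read 1hr later as the viability measure.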

Assay [11] can be described thus: Caspase-3/7 induction in CHO-K1 cells by small molecules, qHTS assay (AID 1346980). Also: nearly all actives have a fitted effect of over 15% in size. Also: potency is read from the fitted curve at half-maximal effect. In outline:
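Wild-type CHO-K1 cells exposed to compounds for 17hr at 37 C, 5% CO2. Caspase-3/7 activity then measured by Caspase-Glo 3/7 luminescence after 30min at room temperature.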

Assay [12] is described as follows: Caspase-3/7 induction in HepG2 cells by small molecules, qHTS cell viability counter screen (AID 1346981). Also: nearly all actives have a fitted effect of over 30% in size. Also: potency is read from the fitted curve at half-maximal effect. The gist of the method:
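Cell viability is measured as a cytotoxicity counter screen alongside the Caspase-Glo 3/7 readout in identical wells. Wild-type HepG2 cells are treated with test compounds for 16 hr at 37 C before CellTiter-Fluor addition and a 1-hr incubation.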

The target in assay [13] is Nuclear receptor subfamily 1 group I member 2 (Homo sapiens) (UniProt O75469). As to the kind of experiment: Human pregnane X receptor (PXR) small molecule agonists, qHTS assay (AID 1346982). Also: nearly all actives have a fitted effect of over 35% in size. Also: potency is read from the fitted curve at half-maximal effect. In outline:
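Cells: HepG2 stably carrying PXR-Luc. Medium held 5% charcoal-stripped FBS. Compounds in DMSO added after 5 hr plating, incubated 24 hr, then luminescence quantified with ONE-Glo.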

Assay [14] concerns the target Nuclear receptor subfamily 1 group I member 2 (Rattus norvegicus) (UniProt Q9R1A7). Kind of assay: Rat pregnane X receptor (rPXR) activation by small molecules, qHTS assay (AID 1346983). Also: nearly all actives have a fitted effect of over 20% in size. Also: potency is read from the fitted curve at half-maximal effect. As to conditions: rPXR luciferase reporter cells, One-Glo luminescence, 24 h; max activation: stronger effect = higher value. In outline: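 Cell-based rPXR activation assay: rPXR cells, 2,000 per well, rested 5hr at 37 C, then exposed to compounds in DMSO for 24 hr at 37 C. Luciferase activity read by One-Glo luminescence after 30 min at room temperature.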

The target of assay [15] is Nuclear receptor subfamily 1 group I member 2 (Homo sapiens) (UniProt O75469). Kind of assay: CYP3A4 induction through human pregnane X receptor (PXR) by small molecules, qHTS assay (AID 1346984). Also: nearly all actives have a fitted effect of over 40% in size. Also: potency is read from the fitted curve at half-maximal effect. In outline:
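Quantitative HTS in DPX-2 cells, i.e. HepG2 transfected with PXR response element and CYP3A4-promoter luciferase. Compounds in DMSO incubated 24hr at 37C; then P450-Glo CYP3A4 substrate, 3uM final, 3hr; One-Glo luminescence.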

Assay [16] shares this target. Kind of assay: Human pregnane X receptor (PXR) activation by small molecules, qHTS assay (AID 1346985). Also: nearly all actives have a fitted effect of over 40% in size. Also: potency is read from the fitted curve at half-maximal effect. In outline:
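DPX-2 cells (HepG2 co-transfected with a PXR response element and a CYP3A4-promoter luciferase construct) were seeded at 2,000 per well, rested 5 hr at 37C, then exposed to DMSO-dissolved compounds for 24 hr. Activation was read as luciferase luminescence.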

Assay [17] in a line: qHTS assay to identify small molecule agonists of the progesterone receptor (PR) signaling pathway - cell viability counter screen (AID 1346799; calls by dose curve; also: nearly all actives have a fitted effect of over 45% in size; also: potency is read from the fitted curve at half-maximal effect). The gist of the method:
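PR-UAS-bla HEK293T cells, 3,000 per well in medium with 2% charcoal-stripped FBS, were preincubated 6 hr at 37C, then exposed to compounds for 16 hr; viability was read as CellTiter-Glo luminescence after 30 min at room temperature.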

Assay [18] is described as follows: qHTS assay to identify small molecule agonists of the TGF-beta/Smad signaling pathway - cell viability counter screen (AID 1346829). Also: top concentration of the series differs between compounds; nearly all actives have a fitted effect of over 45% in size. The gist of the method:
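Tox21 qHTS format: SBE-bla HEK 293T cells treated with DMSO-dissolved compounds for 5 hr; CellTiter-Glo luminescence after 30 min at room temperature.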

In assay [19] the target is Thyrotropin-releasing hormone receptor (Homo sapiens) (UniProt P34981). As to the kind of experiment: qHTS assay to identify small molecule antagonists of the thyrotropin-releasing hormone receptor (TRHR) signaling pathway (AID 1346877; active = well fitted inhibition curve with a large enough effect in the repeat runs, not every such curve was filed as active; also: series mostly up to about 51 µM). In outline: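 Antagonism is measured as suppression of the calcium response to 1 nM TRH in TRHR-HEK293 cells that have been dye-loaded for 2 h at 37 °C after overnight plating. Each compound is tested at 15 concentrations in triplicate.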
Chain of Thyrotropin-releasing hormone receptor (Homo sapiens) (P34981 whole entry, looked up): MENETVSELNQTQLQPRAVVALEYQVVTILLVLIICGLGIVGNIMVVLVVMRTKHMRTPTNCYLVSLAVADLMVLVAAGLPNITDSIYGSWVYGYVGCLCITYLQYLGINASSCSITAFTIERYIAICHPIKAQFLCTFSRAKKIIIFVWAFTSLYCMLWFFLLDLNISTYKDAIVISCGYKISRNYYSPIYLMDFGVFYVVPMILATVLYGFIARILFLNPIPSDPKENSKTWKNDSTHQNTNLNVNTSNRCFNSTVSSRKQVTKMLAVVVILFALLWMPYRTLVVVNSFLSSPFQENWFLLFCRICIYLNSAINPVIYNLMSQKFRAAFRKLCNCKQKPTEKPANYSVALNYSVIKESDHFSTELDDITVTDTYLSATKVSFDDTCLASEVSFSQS

The target is the same in assay [20]. Kind of assay: qHTS assay to identify small molecule agonists of the thyrotropin-releasing hormone receptor (TRHR) signaling pathway (AID 1346891; calls by dose curve; also: series mostly up to about 58 µM). The gist of the method: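 TRHR-expressing HEK293 cells were plated 18 h at 37 °C/5% CO2, loaded with calcium dye 2 h at 37 °C, then given compound in DMSO; fluorescence was read kinetically for 3 min at 1 s intervals.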
% is scaled to controls: 0 for no effect and ±100 for the full control effect.

Chain of Nuclear receptor subfamily 1 group I member 2 (Homo sapiens) (O75469 whole entry, looked up): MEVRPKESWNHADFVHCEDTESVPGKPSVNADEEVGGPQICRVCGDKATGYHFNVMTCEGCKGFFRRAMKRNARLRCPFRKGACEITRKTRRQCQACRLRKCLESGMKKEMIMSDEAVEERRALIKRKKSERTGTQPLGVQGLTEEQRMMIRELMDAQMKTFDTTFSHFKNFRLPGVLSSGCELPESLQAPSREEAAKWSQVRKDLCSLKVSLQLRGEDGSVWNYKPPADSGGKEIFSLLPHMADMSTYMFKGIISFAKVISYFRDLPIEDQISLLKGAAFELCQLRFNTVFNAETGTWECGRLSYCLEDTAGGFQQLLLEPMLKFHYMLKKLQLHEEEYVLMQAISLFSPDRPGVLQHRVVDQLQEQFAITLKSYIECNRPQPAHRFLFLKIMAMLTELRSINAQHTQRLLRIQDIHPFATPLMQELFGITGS
Chain of Progesterone receptor (Homo sapiens) (P06401 whole entry, looked up): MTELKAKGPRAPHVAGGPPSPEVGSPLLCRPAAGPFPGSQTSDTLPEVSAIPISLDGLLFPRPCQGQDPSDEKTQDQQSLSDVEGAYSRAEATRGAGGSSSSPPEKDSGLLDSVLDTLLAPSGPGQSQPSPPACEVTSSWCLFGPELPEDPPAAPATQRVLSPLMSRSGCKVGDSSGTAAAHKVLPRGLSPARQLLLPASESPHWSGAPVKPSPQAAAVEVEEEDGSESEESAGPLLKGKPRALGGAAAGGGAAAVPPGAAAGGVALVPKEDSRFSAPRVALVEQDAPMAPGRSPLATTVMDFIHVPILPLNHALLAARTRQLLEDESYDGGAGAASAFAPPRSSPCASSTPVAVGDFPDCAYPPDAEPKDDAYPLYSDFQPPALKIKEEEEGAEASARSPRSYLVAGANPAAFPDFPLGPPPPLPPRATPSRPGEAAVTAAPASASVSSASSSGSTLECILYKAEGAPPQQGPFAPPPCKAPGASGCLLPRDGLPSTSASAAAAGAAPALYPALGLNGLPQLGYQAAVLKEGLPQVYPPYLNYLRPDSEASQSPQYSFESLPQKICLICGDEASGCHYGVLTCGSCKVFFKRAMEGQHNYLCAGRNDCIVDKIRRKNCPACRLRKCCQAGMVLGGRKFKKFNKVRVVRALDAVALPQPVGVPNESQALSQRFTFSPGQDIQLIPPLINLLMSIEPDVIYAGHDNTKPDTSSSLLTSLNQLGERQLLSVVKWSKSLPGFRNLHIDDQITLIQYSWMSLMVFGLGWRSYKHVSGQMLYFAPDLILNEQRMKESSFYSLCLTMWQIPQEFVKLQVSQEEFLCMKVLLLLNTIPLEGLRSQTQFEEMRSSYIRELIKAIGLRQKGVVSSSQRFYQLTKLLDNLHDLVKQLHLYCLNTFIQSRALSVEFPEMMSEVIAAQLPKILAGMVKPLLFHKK
Chain of Nuclear receptor subfamily 1 group I member 2 (Rattus norvegicus) (Q9R1A7 whole entry, looked up): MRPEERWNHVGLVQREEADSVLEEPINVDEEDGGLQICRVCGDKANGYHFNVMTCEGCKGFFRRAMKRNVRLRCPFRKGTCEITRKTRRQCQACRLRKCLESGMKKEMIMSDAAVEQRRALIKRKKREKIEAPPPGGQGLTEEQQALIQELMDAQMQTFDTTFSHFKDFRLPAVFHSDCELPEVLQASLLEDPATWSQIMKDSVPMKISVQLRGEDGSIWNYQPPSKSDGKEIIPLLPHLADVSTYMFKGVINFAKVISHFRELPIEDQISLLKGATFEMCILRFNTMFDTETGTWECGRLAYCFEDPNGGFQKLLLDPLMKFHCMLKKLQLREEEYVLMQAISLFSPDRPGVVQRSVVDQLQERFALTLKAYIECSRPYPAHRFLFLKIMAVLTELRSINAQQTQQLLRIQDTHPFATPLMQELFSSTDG
Chain of Thyrotropin receptor (Homo sapiens) (P16473 whole entry, looked up): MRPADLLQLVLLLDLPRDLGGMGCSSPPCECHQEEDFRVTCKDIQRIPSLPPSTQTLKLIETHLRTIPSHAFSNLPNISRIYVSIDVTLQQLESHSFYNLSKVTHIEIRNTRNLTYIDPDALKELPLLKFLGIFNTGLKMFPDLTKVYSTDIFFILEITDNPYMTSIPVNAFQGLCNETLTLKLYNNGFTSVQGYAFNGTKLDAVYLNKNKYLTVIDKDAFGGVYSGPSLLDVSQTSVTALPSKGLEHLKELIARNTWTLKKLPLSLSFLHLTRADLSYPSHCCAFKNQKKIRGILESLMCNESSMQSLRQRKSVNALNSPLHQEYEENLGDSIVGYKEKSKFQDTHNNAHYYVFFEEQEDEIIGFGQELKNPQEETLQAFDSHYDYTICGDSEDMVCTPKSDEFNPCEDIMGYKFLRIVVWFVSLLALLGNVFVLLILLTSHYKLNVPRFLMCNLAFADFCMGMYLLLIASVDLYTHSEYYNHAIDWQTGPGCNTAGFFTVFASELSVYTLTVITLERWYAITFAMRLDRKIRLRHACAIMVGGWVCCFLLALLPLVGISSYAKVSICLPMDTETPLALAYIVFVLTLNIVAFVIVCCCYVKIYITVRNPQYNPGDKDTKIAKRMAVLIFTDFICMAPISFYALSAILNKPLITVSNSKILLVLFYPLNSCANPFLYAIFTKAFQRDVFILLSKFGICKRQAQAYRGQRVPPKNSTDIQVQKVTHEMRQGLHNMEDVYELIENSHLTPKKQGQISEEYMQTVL

As for `Cc1cc2c(OCC(CNC(C)(C)C)OC(=O)c3ccccc3)cccc2[nH]1` (stereo unspecified), the Potency entry in assay [1], in assay [2], in [3], in assay [4], in assay [5] and in assay [6] was “inactive” throughout. Besides, the Potency entry in [7], in [8], in [9], in assay [10], in [11] and in [12] was “inactive” throughout. The Potency entry in assay [13], in [15] and in [16] was “inactive” each time. For the same compound, the max activation in assay [14] is -3.65% (inactive).

For the compound `CN1CCCC(n2nc(Cc3ccc(Cl)cc3)c3ccccc3c2=O)CC1` (stereo unspecified), the Potency in assay [1] was 26.6 µM (active); in assay [2] it was 11.9 µM (active); in assay [5], 26.6 µM (active); in [17], 13.3 µM (active); in assay [8], 13.3 µM (active); in [10], 29.8 µM (active). Further, the Potency in assay [12] was 26.6 µM (active); in assay [13], 5.31 µM (active); in [15], 28.2 µM (active); in assay [16] it was 20 µM (active). The Potency result in assay [3], in assay [6], in assay [18], in [7], in [20] and in assay [9] was “inactive” throughout. The Potency result in [11] was “inactive”. For the same compound, the compound was called inactive in assay [19]. Besides, the max activation in assay [14] was -1.86% (inactive).

For `CN1CCCC(CC2c3ccccc3Sc3ccccc32)C1` (stereo unspecified), the Potency was 29.8 µM (active) in assay [1], 18.8 µM (active) in assay [5] and 29.8 µM (active) in [8]. Moreover, the Potency entry in assay [2], in assay [3], in [6], in [18], in assay [7] and in assay [20] was “inactive” in each case. For the same compound, the Potency entry in assay [11], in assay [12], in [13] and in [16] was “inactive” throughout. Also, in assay [19], the result was inactive. Also, in [14], the max activation is -1.72% (inactive).

As to `CCCCCCCCOc1ccc(C(=O)O)cc1`, the Potency entry in [1], in [2], in assay [3], in [6], in assay [18] and in assay [7] was “inactive” in each case. Further, the Potency result in [20], in [9], in [11] and in assay [12] was “inactive” each time. The Potency in [4] was 48 µM (active); in assay [13], 60.4 µM (active). The result in assay [19] was inactive.

In the case of `CCC=CC#N`, the Potency entry in assay [1], in assay [2], in assay [3], in assay [5], in assay [6] and in assay [18] was “inactive” in each case. In addition, the Potency entry in assay [7], in [20], in assay [9], in assay [10], in [11] and in assay [12] was “inactive” throughout. Besides, the outcome in assay [19] was inactive. Further, in assay [13], the Potency is 47.1 µM (active).

Regarding `C[C@@H]1CC(=O)NN=C1c1ccc(NN=C(C#N)C#N)cc1`, the Potency entry in assay [1], in [3], in [5], in assay [17], in assay [6] and in assay [18] was “inactive” throughout. For the same compound, the Potency entry in [7], in assay [20], in assay [15] and in assay [16] was “inactive” throughout. Besides, the Potency in assay [2] was 26.6 µM (active); in [8], 16.8 µM (active) and 21.1 µM (active); in assay [9] it was 29.8 µM (active); in assay [10], 11.9 µM (active); in [11], “inactive and 13.3 µM (active)”; in assay [12], 18.8 µM (active) and 23.7 µM (active). Moreover, the Potency in [13] was 11.9 µM (active) and 21.1 µM (active); in assay [14], 14.1 µM (active). Moreover, in assay [19], the compound was classed as inactive.
